# D3 ag: agonists of human D3 dopamine receptor. D3R DiscoveRx beta-arrestin cells, luminescence, 90 min. max activation, %. 410,000 compounds, 0.58% hits; in the data active means max activation above about 30%; further: 0% is about no effect
#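 Agonist mode: compounds and dopamine controls were applied to plated cells for 90 min at 37 degrees C after an overnight attachment at 1500 cells/well. Luminescent read-out followed 30 - 60 minutes at room temperature with DiscoveRx detection reagent.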
# D1 PAM: enhances dopamine response at the human D1 receptor; potentiation, % at 10 µM; HEK293 TREx D1 cells, calcium flux, dopamine EC20 potentiation; 360,000 compounds, 0.036% hits; in the data active means potentiation above about 30%; further: 0% is about no effect
# Target sequence (P21728 whole entry, looked up): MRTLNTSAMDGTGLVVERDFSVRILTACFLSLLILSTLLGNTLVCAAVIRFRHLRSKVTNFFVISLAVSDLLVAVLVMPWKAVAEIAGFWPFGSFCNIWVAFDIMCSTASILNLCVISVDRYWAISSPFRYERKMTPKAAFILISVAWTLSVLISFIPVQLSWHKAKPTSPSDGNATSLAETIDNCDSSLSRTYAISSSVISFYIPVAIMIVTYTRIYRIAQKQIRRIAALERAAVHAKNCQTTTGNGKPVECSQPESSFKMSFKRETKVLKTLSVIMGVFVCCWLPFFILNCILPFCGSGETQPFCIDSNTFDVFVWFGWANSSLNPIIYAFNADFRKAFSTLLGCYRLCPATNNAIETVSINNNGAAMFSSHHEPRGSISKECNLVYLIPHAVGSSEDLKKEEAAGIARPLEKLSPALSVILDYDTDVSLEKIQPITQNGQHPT
# D1 ag: human D1 receptor agonism; AID 504660; 360,000 compounds, 1% hits; HEK293 T-REx D1 cells, calcium flux, agonist mode; activation, % at 2 µM; in the data active means activation above about 30%; further: 0% is about no effect
#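 Tetracycline-induced HEK293 TREx D1 cells, force-coupled to calcium signalling, were dye-loaded with a no-wash calcium kit. Compound was pin-added after a 10 s baseline. Fluorescence was read kinetically at 1 cycle/s for 180 s, with calcium rises flagged as agonism.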
# D3 antag: D3 dopamine receptor (human) antagonism; P35462; D3R cells, DiscoveRx beta-arrestin luminescence, antagonist mode; hits give low values; max response, negative = inhibition, %; 360,000 compounds, 2.5% hits; AID 652054; in the data active means max response below about -50%; inconclusive means no clear call, values can overlap the other calls; further: on the % scale 0 is the no-effect control and ±100 the full control effect
#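 Cells expressing the human receptor were seeded at 1500 cells/well, incubated overnight at 37 degrees C in 5% CO2, then exposed to library compounds with dopamine controls for 90 minutes at 37 degrees C before luminescent detection.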
# D1 antagonist: blocks dopamine activation of the human D1 receptor; P21728; HEK293 TREx D1 cells, calcium flux, dopamine EC80; hits give low values; activity change, negative = inhibition, % at 10 µM; 360,000 compounds, 3.2% hits; AID 504652; in the data active means activity change below about -30%; further: on the % scale 0 is the no-effect control and ±100 the full control effect
#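 Kinetic fluorescence of a calcium dye serves as the read-out. D1-expressing Hek293 Trex cells, induced overnight at 30 C, are exposed to compound for 180 s before an EC80 dopamine addition, then read 180 s further.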
# Starred values were filed as active, the others as inactive; ? = inconclusive; . = no result given. Hits are enriched below; roughly 6% of the tested compounds scored in any of these assays.
SMILES,D3 ag,D1 PAM,D1 ag,D3 antag,D1 antagonist
Cc1ccc(OCC(=O)O/N=C(\N)c2ccccn2)cc1C,5,-8,8,-10,-44*
COC(=O)c1cc(=O)c2cccc(OC)c2[nH]1,-3,-4,1,9,-4
CCOC(=O)C1=CN(Cc2cccc(Br)c2)S(=O)(=O)N(C)C1C (configuration not stated),-9,.,.,1,.
COc1ccc(C(=O)NCc2ccccn2)cc1,-5,5,1,-65*,-2
O=C(CSc1ncnc2c1oc1ccccc12)Nc1nc2ccccc2s1,9,4,-2,4,-48*
O=C(NC1CCCC1)C(c1cccs1)N(C(=O)c1csnn1)c1ccccc1F (configuration not stated),-4,-4,1,-6,1
COc1ccc(-c2onc(C)c2C)cc1S(=O)(=O)Nc1cccc(C#N)c1,-4,-5,7,.,-19
O=C(COC(=O)Cc1ccc(Cl)cc1)NCc1cccs1,-1,.,.,-8,.
Cc1ccc2nc(/C(C#N)=C\c3ccc(N4CCCCC4)c([N+](=O)[O-])c3)[nH]c2c1,-36,-1,0,-70*,-1
O=C(Cc1csc(-c2ccccc2)n1)Nc1ccc(C(F)(F)F)cc1,-1,-2,3,-56*,-14
COc1ccc2c(c1)C(C)=CC(C)(C)N2S(=O)(=O)c1ccc(Br)cc1,-3,-2,2,?,-30*
CCOC(=O)N1CCN(Cc2nc3cc([N+](=O)[O-])ccc3n2C(C)C)CC1,-9,1,7,.,-13
CCOC(=O)N1CCN(Cc2nc3cc(NC(=O)c4ccccc4[N+](=O)[O-])ccc3n2C(C)C)CC1,0,5,0,.,10
COc1ccc(C(=O)/C=C/c2cn(CC(O)CN(CC(C)C)CC(C)C)c3ccccc23)cc1 (configuration not stated),2,-1,13,.,8
CN(C)CCCN(C(=O)c1ccc(S(=O)(=O)N(C)C)cc1)c1nc2cc3c(cc2s1)OCO3,5,-1,2,0,-24
O=C(NCc1ccco1)c1cc([N+](=O)[O-])cc([N+](=O)[O-])c1,1,1,0,10,5
S=C(Nc1ccccc1)N1CCN(Cc2ccccc2)CC1,-8,-1,4,-2,-2
O=C(c1ccccc1)c1ccc(OCCCN2CCCCC2)cc1,-2,-3,2,-83*,2
COc1cccc(NC(=O)c2sc3nc(C)c(C(=O)Nc4ccc(C)cc4C)c(-c4ccco4)c3c2N)c1,-1,-1,36*,.,-11
C=CCn1nc(-c2ccccc2)cc1C(=O)OCC,40*,.,.,112,.
S=c1nc(-c2cccc(Cl)c2)[nH][nH]1,6,-2,0,-55*,17
CC(=Nc1ccccc1)c1sc2ccccc2c1O,2,1,29,-9,-5
Cc1ccc(C)c(S(=O)(=O)c2nnn3c2nc(NC2CCCC2)c2sccc23)c1,15,-5,2,.,-24
O=[N+]([O-])c1cc2c(c(CSc3nnnn3-c3ccc(O)cc3)c1)OCOC2,4,-5,3,25,-33*
CCC(C)NCCOCCOc1ccc(Cl)c2ccccc12 (configuration not stated),-14,0,58*,-56*,-45*
SMILES,D3 ag,D1 PAM,D1 ag,D3 antag,D1 antagonist
O=C(c1ccccc1)c1ccc(OCC(O)CNCc2ccc(Cl)cc2)cc1 (configuration not stated),-11,5,75*,-7,-2
CCc1ccc(NC(=O)N2CC(C)Oc3ccc(C)cc32)cc1 (configuration not stated),-15,-2,2,.,3
COC(=O)c1cc(S(=O)(=O)NCCN2CCN(c3ccccc3F)CC2)c[nH]1,1,-11,4,?,-43*
COc1ccc(N2C(=O)CN=C2Nc2nc(C)cc(C)n2)cc1,-2,0,4,23,-4
CC(OCC(O)CNCC1COc2ccccc2O1)c1ccc(Cl)cc1 (configuration not stated),-3,-9,27,-68*,-6
COc1cc(OC)nc(Nc2nc(C(N)CCc3ccccc3)cs2)n1 (configuration not stated),34*,.,.,7,.
O=C(/C=C\c1ccccc1)Oc1cccc2cccnc12,-6,-5,8,-59*,6
CCc1nc2c(OCCC3CCCCC3)cccn2c1N(C)C(=O)c1ccncc1,2,.,.,21,.
Cc1ccc(C(C)C)c(OCCNS(C)(=O)=O)c1,-10,-5,3,7,-5
COc1ccc(C(=O)C2CCN(CC(=O)Nc3ccc(C)cc3)CC2)cc1,-31,-12,15,-113*,-10
COc1ccc(CNCCC(c2ccc3c(c2)OCO3)c2ccccc2OC)cc1 (configuration not stated),-12,-3,80*,.,9
Cc1cccc(C(=O)NCC(c2cccs2)N2CCOCC2)c1 (configuration not stated),-8,3,6,-58*,4
O=C(NNc1ccnc2cc(Cl)ccc12)C1CCCCC1,5,-4,14,-6,-32*
OC(CNCC1COc2ccccc2O1)COCc1cccs1 (configuration not stated),-30,-6,5,-71*,-5
COc1ccc(-c2cc3ccc(O)c(CN4CCCC(C)C4)c3oc2=O)cc1OC (configuration not stated),-7,-3,2,.,15
CC1CN(CCCOc2ccc([N+](=O)[O-])cc2)CC(C)O1 (configuration not stated),-7,-1,2,-15,11
Cc1nc(C(F)(F)F)ccc1C(=O)N1CCCCCC1(C)C(=O)NCC(C)C (configuration not stated),6,.,.,15,.
O=C(CSc1nnc(Nc2ccccc2F)s1)NCc1ccco1,-14,0,-1,-59*,-1
CCC(CC)C(=O)N(C)c1c(C)nc2c(OCCC3CCCCC3)cccn12,-15,.,.,-50*,.
CCCC(=O)OC[C@@H](OC(=O)CCC)[C@@H](OC(=O)CCC)[C@H](Cn1c2nc(=O)[nH]c(=O)c-2nc2cc(C)c(C)cc21)OC(=O)CCC,6,.,.,.,.
CCN(C(=O)C1CCN(S(=O)(=O)c2ccc3c(c2)oc(=O)n3C)CC1)c1cccc(C)c1,-7,.,1,10,-39*
CC(C)NC(=S)NC(=O)/C=C/c1ccc(F)cc1,1,-12,2,-7,-81*
CC(=O)Nc1ccc(S(=O)(=O)NNC(=O)COc2ccc(Cl)cc2Cl)cc1,1,4,2,7,1
CO[C@@]1(NC(=O)CSC[C@@H](N)C(=O)O)C(=O)N2C(C(=O)O)=C(CSc3nnnn3C)CS[C@@H]21,-26,.,.,.,.
COc1ccc([C@H](NC(=O)OC(C)(C)C)C(=O)OC(C)(C)C)cc1,10,-8,0,-11,-47*
